The values below come from PubChem BioAssay (Tox21).

Results filed as inconclusive are left out. The source made the active and inactive calls. Calls come from the whole dose curve; as a rule, active = well fitted activation curve with a large enough effect in the repeat runs; inconclusive = weak or mixed curves; inactive = flat fitted curve, though single readings scatter.
% is set by controls: 0 for no effect and ±100 for the full control effect.

The test in a line: A CellTox Green Cytotoxicity Assay to monitor cytotoxicity in HEK293 cells - 8 hour (AID 1224884). Note: nearly all actives have a fitted effect of over 35% in size. To be noted: CellTox Green fluorescence; series mostly up to 76.8 µM; cytotoxicity increase: at the top concentration. In a few lines: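 HEK293 cells, 600/well, were preincubated 5 hours and then exposed to compounds at 37 C for up to 40 hours. A cell-impermeant cyanine dye staining dead-cell DNA was read by fluorescence at 0, 8, 16, 24, 32 and 40 h time points.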
For the compound `O=c1[nH]c2ccc(Cl)cc2o1`, the “cytotoxicity increase” value was -0.492% (inactive).

Take `Cc1ccc(C(C)(C)O)cc1`: the “cytotoxicity increase” value was -5.62% (inactive).

As for `CCCC(=O)C(=O)O`, the “cytotoxicity increase” value was 4.63% (inactive).

For `CC(C)=CCC1C(=O)N(c2ccccc2)N(c2ccccc2)C1=O`, the “cytotoxicity increase” value was 2.4% [at 35.3 µM] (inactive).

`CCOC(=O)/C=C/C(=O)OCC`: the “cytotoxicity increase” value was -5.97% (inactive).

For the compound `Cc1ccc(CO)cc1`, the “cytotoxicity increase” value was 0.17% (inactive).

Regarding `O=C(OC(=O)c1ccccc1)c1ccccc1`, the “cytotoxicity increase” value is -11.1% (inactive).

In the case of `CC(C)=CCC/C(C)=C/CC/C(C)=C/CCC(=O)OC/C=C(\C)CCC=C(C)C`, the “cytotoxicity increase” value was -7.73% [at 35.3 µM] (inactive).

Turning to `O[C@@H]1CO[C@H]2[C@@H]1OC[C@@H]2O`, the “cytotoxicity increase” value is 0.453% [at 35.3 µM] (inactive).

Take `CCCCC(CC)CN` (stereo not given): the “cytotoxicity increase” value is 1.94% (inactive).

`COc1cc(C(=O)NCCCCCC(=O)O)cc(OC)c1OC`: the “cytotoxicity increase” value was -9.9% [at 35.3 µM] (inactive).

As to `CC(CCC(=O)O)C(=O)O` (stereo not given), the “cytotoxicity increase” value is 2.6% (inactive).

Take `CCC1NC(=O)c2cc(S(N)(=O)=O)c(Cl)cc2N1` (stereo not given): the “cytotoxicity increase” value was -11.4% [at 35.3 µM] (inactive).

On to `O=C1NCCN1CCO`, for which the “cytotoxicity increase” value was -5.74% (inactive).

For `C1COC1`, the “cytotoxicity increase” value is -0.231% (inactive).

Regarding `CCn1cc(C(=O)O)c(=O)c2cc(F)c(N3CCNCC3)cc21`, the “cytotoxicity increase” value was -3.9% [at 35.3 µM] (inactive).

Consider `CO[C@]1(NC(=O)CSC(F)F)C(=O)N2C(C(=O)O)=C(CSc3nnnn3CCO)CO[C@H]21`, for which the “cytotoxicity increase” value was -1.56% [at 35.3 µM] (inactive).

Regarding `O=C(O)CCCCCCCCCCCBr`, the “cytotoxicity increase” value was 2.76% (inactive).

For the compound `CCC(=O)OC`, the “cytotoxicity increase” value was -5.07% (inactive).

Turning to `CCC(C)(C)OC`, the “cytotoxicity increase” value is -9.16% (inactive).

Take `CC(C)=CC(=O)C=C(C)C`: the “cytotoxicity increase” value was 6.64% (inactive).

For `CC(=O)OCC(=O)NCCCOc1cccc(CN2CCCCC2)c1`, the “cytotoxicity increase” value was 3.41% [at 35.3 µM] (inactive).

For `CCCCCCCCCI`, the “cytotoxicity increase” value is -0.166% (inactive).

As to `CCc1ccccc1`, the “cytotoxicity increase” value was 1.73% (inactive).

`Cc1ccccc1S`: the “cytotoxicity increase” value is 2.93% [at 35.3 µM] (inactive).

`Cc1cscn1`: the “cytotoxicity increase” value was -0.158% (inactive).

With `N#CCc1ccc(Cl)cc1Cl`, the “cytotoxicity increase” value is 14.1% (inactive).

As for `CCCCCC[C@@H](O)C/C=C\CCCCCCCC(=O)O`, the “cytotoxicity increase” value is -12.5% (inactive).

With `Cc1cc(C)c(N)cc1C`, the “cytotoxicity increase” value is -14.4% (inactive).

`C=CC(C)(CCC=C(C)C)OC(=O)CC(C)C` (stereo not given): the “cytotoxicity increase” value was 2.06% (inactive).
